Bioassay records from PubChem BioAssay.
In the library only some 28% were active in any assay of this set; here they are far more common.
CYP2C19 inh = human CYP2C19 inhibition; P33261; CYP2C19 Supersomes, luciferin-H EGE luminescence, 30 min; inhibition, % at 5 µM; actives 21% (n = 96,000);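 active means CYP2C19 inhibition above a set limit at 5 µM in the primary screen, cut at about 50% in these data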;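 further: plate controls were negative control wells for no effect and 2.5 mM tranylcypromine positive control for full effect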
CYP2C19 act = increases human CYP2C19 enzyme activity | recombinant CYP2C19, luciferin-H EGE luminescence; hits give high values; 0 = fully inhibited enzyme, 1 = untreated enzyme | 96,000 tested, under 10 active | P33261 | activation factor at 5 µM;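 active means activation factor of at least 2 at 5 µM in the primary screen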;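 further: 0 = wells with 2.5 mM tranylcypromine and 1 = vehicle-only wells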
CYP2C9 inh = blocks human cytochrome P450 2C9; inhibition, % at 5 µM; CYP2C9 Supersomes, luciferin-H conversion, luminescence; actives 20% (n = 96,000); AID 777;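 active means blocking of liver enzyme CYP2C9 beyond about 50% at 5 µM, limit read from the data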
CD11b adhes enh = CD11b/CD18-fibrinogen binding enhancement; P05107+P11215; activation, % at 10 µM; actives 0.07% (n = 93,000); K562 CD11b/CD18 adhesion to fibrinogen, ATPlite luminescence;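 active means 10 µM primary screen giving 50% or more activity, confirmed by 40% or more on retest at that dose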
CYP2C9 act = activators of human CYP2C9. activation factor at 5 µM. recombinant CYP2C9, luciferin-H conversion, luminescence; hits give high values; factor 1 = untreated enzyme, 0 = blocked. actives 1.4% (n = 96,000). P11712;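 active means activation factor of 2 or more for CYP2C9 at a 5 µM dose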;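 further: 0 = sulfaphenazole-blocked wells and 1 = vehicle-only wells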
CD11b adhes inh = CD11b/CD18-fibrinogen binding inhibition. P05107+P11215. K562 CD11b/CD18 adhesion to fibrinogen, ATPlite luminescence; Mn2+ added to activate the integrin. inhibition, % at 10 µM. actives 0.54% (n = 93,000). AID 1497;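 active means primary inhibition of 50% or more at 10 µM, then 40% or more on retest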
The depositor's hits bear a star; . = no result given.

SMILES | CYP2C19 inh | CYP2C19 act | CYP2C9 inh | CD11b adhes enh | CYP2C9 act | CD11b adhes inh
Cc1cc(C(=O)OCC(=O)Nc2cc(C)on2)c2ccccc2n1 | 56* | 0.4 | 21 | -3 | 0.8 | -4
O=C(c1ccc([N+](=O)[O-])cc1)N(Cc1ccc(Cl)cc1)N1C(=O)CCCC1=O | 51* | 0.5 | 12 | 3 | 0.9 | -32
CCCc1ccc(OCc2ccc(C(=O)O)o2)c(OC)c1 | -2 | 1 | -12 | -6 | 1.1 | -1
CCC(C)n1c(SCC(=O)NC(=O)Nc2ccc3c(c2)OCCO3)nc2ccccc2c1=O (stereo not drawn) | 12 | 0.9 | 90* | 2 | 0.1 | 8
CCc1nc(NCCCN2CCOCC2)c2oc3ccccc3c2n1 | 45 | 0.5 | 14 | 3 | 0.9 | -18
S=c1[nH]nc(-c2ccc(Br)o2)n1Cc1ccccc1 | 61* | 0.4 | 60* | -2 | 0.4 | -5
Cc1ccc(-n2nc3c(c2NC(=O)c2c(-c4ccccc4Cl)noc2C)CS(=O)(=O)C3)c(C)c1 | 52* | 0.5 | 79* | 2 | 0.2 | -15
CCN(CCCNC(=O)CN(C)S(=O)(=O)c1ccc2c(c1)CCC(=O)N2)c1cccc(C)c1 | 16 | 0.8 | 64* | -3 | 0.4 | -7
CCOc1ccc(CCn2c(-c3ccco3)nc3ccccc3c2=O)cc1OCC | 79* | 0.2 | 25 | -4 | 0.8 | -7
Cn1c(=O)oc2cc(S(=O)(=O)NCCc3ccccc3)ccc21 | 80* | 0.2 | -36 | -3 | 1.4 | 1
Cc1ccccc1Nc1nc(N)nc(CSc2nc3ccccc3c(=O)n2CCCO)n1 | 90* | 0.1 | 99* | -1 | 0 | -5
Cc1ccc(C2CC(c3ccc(Cl)cc3)=NNC2=O)cc1 (stereo not drawn) | 85* | 0.2 | 38 | 1 | 0.6 | -11
CC(C)Sc1nnc(CNC(=O)C23CC4CC(CC(C4)C2)C3)n1C1CCCCC1 | . | . | . | -1 | . | -9
O=C(Nc1cccnc1)c1ccc(COc2ccccc2Br)o1 | 89* | 0.1 | 60* | -4 | 0.4 | -1
COc1ccc(C(=O)NCCSCc2ccc(C)cc2)cc1 | 55* | 0.4 | 53* | . | 0.5 | .
COc1ccc(CCNC(=O)C2CCN(S(=O)(=O)N3CC(C)CC(C)C3)CC2)cc1OC (stereo not drawn) | -1 | 1 | 14 | -2 | 0.9 | -26
CCCS(=O)(=O)c1nc(S(=O)(=O)c2ccc(C)cc2)c(NCc2ccco2)s1 | . | . | . | 0 | . | -10
CC(=O)Nc1cc(S(=O)(=O)Nc2ccccc2)c(C)cc1C | 21 | 0.8 | -8 | . | 1.1 | .
S=C(NCc1ccc(Cl)cc1)Nc1ccc(Cl)cc1Cl | . | . | . | 4 | . | 2
O=C(Cn1ncc2c(=O)oc3ccccc3c21)Nc1nc2ccccc2s1 | 12 | 0.9 | 51* | 19 | 0.5 | 20
Cn1c(SCCOc2ccccc2Cl)nnc1-c1ccncc1 | 97* | 0 | 62* | 4 | 0.4 | 10
CC1(C)c2ssc(=S)c2-c2ccccc2N1C(=O)CSC1=NCCS1 | 52* | 0.5 | 31 | . | 0.7 | .
Cc1ccc(-c2nc(CS(=O)CC(=O)NC3CCC(C)CC3)c(C)o2)cc1 (stereo not drawn) | 67* | 0.3 | 89* | 4 | 0.1 | -3
CC1=NOC(=O)/C1=C/c1ccc(N(C)C)cc1 | -15 | 1.1 | 3 | -6 | 1 | 4
O=C(Nc1ccc2c(c1)OCO2)c1c(F)c(F)c(F)c(F)c1F | 38 | 0.6 | 0 | 2 | 1 | -7
SMILES | CYP2C19 inh | CYP2C19 act | CYP2C9 inh | CD11b adhes enh | CYP2C9 act | CD11b adhes inh
CO/N=C/NC(=O)c1ccc([N+](=O)[O-])c(CS(=O)(=O)c2ccc(Cl)cc2)c1 | 2 | 1 | 15 | -5 | 0.8 | -5
COCc1nnc(NC(=O)CSc2ccccc2)s1 | 67* | 0.3 | 40 | 2 | 0.6 | -8
COc1ccc(S(=O)(=O)N2CCCC2C(=O)Nc2ccc(O)cc2)cc1 (stereo not drawn) | 4 | 1 | -56 | -2 | 1.6 | -11
O=C(Cc1ccc(F)cc1)NCCc1ccccc1 | 68* | 0.3 | 50* | 0 | 0.5 | -28
O=C(CSCc1cccc(Br)c1)N/N=C/c1ccc2c(c1)OCO2 | 12 | 0.9 | 55* | . | 0.4 | .
O=c1cc(C(F)F)oc2c1ccc1ccccc12 | 34 | 0.7 | -24 | -2 | 1.2 | -8
O=C(COc1ccc(Br)cc1CO)Nc1ccc(F)cc1 | 99* | 0 | 88* | 2 | 0.1 | -8
c1ccc(Cn2ccnc2SCc2nnc(-c3ccccc3)o2)cc1 | 28 | 0.7 | 17 | -2 | 0.8 | 4
C/C(Cc1ccccc1)=N\NC(=O)CNC(=O)c1ccc(C(C)(C)C)cc1 | . | . | . | 6 | . | -11
Cc1ccccc1N(CC(=O)N/N=C/c1ccc(F)cc1)C(=O)c1ccccc1 | 80* | 0.2 | 95* | -7 | 0.1 | 4
CN1CCN(CC(=O)Nc2ccccc2[N+](=O)[O-])CC1 | . | . | . | -4 | . | -1
COc1ncnc2c1N[C@@](C)(O)c1c(F)c(F)c(F)c(F)c1S2 | 86* | 0.1 | 29 | 3 | 0.7 | -2
CC(C)C1C(C#N)=C(N)Oc2n[nH]c(-c3cccs3)c21 (stereo not drawn) | 49 | 0.5 | 31 | -3 | 0.7 | -4
CCn1c(=S)[nH]c2ccccc21 | 16 | 0.8 | -55 | -2 | 1.5 | 12
Cc1ccc(S(=O)(=O)N(Cc2cc3cc4c(cc3[nH]c2=O)OCCO4)CC2CCCO2)cc1 (stereo not drawn) | 21 | 0.8 | 24 | 3 | 0.8 | -4
O=C(CCCSc1nc(-c2ccco2)cc(C(F)(F)F)n1)Nc1ccc2c(c1)OCO2 | 48 | 0.5 | 79* | -4 | 0.2 | -4
O=C(N=C1SCC(=O)N1c1ccccc1)c1ccco1 | 51* | 0.5 | 16 | -3 | 0.8 | -4
Cc1ccc(-c2csc(N(CCCN3CCOCC3)C(=O)c3ccco3)n2)cc1 | 87* | 0.1 | 92* | 2 | 0.1 | -5
CCCOc1ccc(C2C(=O)N(C3CCCCC3)CC(=O)N2C2CC2)cc1OC (stereo not drawn) | 0 | 1 | 35 | . | 0.7 | .
CC(=O)Nc1ccc(NC(=O)Oc2ccccc2)cc1 | 10 | 0.9 | 10 | 9 | 0.9 | 0
CS(=O)(=O)N1CCN(c2ccc(NC(=O)c3ccc(Br)o3)cc2)CC1 | 4 | 1 | 6 | 3 | 0.9 | -33
